Data on 25 compounds can be found in PubChem BioAssay AID720700 (The Scripps Research Institute Molecular Screening Center, 2013).

SMILES strings stand for the structures. The whole screen tested about 370,000 compounds, of which about 3,100 (0.84%) were called active. Cut-off read from the data, not from the text of the source: active = inhibition above about 9.5%; inactive = the rest. Many of the other results were omitted from the sample, so actives are more common in it than they were.

1-phosphatidylinositol 4,5-bisphosphate phosphodiesterase gamma-1 (Homo sapiens), sequence (P19174 whole entry, looked up): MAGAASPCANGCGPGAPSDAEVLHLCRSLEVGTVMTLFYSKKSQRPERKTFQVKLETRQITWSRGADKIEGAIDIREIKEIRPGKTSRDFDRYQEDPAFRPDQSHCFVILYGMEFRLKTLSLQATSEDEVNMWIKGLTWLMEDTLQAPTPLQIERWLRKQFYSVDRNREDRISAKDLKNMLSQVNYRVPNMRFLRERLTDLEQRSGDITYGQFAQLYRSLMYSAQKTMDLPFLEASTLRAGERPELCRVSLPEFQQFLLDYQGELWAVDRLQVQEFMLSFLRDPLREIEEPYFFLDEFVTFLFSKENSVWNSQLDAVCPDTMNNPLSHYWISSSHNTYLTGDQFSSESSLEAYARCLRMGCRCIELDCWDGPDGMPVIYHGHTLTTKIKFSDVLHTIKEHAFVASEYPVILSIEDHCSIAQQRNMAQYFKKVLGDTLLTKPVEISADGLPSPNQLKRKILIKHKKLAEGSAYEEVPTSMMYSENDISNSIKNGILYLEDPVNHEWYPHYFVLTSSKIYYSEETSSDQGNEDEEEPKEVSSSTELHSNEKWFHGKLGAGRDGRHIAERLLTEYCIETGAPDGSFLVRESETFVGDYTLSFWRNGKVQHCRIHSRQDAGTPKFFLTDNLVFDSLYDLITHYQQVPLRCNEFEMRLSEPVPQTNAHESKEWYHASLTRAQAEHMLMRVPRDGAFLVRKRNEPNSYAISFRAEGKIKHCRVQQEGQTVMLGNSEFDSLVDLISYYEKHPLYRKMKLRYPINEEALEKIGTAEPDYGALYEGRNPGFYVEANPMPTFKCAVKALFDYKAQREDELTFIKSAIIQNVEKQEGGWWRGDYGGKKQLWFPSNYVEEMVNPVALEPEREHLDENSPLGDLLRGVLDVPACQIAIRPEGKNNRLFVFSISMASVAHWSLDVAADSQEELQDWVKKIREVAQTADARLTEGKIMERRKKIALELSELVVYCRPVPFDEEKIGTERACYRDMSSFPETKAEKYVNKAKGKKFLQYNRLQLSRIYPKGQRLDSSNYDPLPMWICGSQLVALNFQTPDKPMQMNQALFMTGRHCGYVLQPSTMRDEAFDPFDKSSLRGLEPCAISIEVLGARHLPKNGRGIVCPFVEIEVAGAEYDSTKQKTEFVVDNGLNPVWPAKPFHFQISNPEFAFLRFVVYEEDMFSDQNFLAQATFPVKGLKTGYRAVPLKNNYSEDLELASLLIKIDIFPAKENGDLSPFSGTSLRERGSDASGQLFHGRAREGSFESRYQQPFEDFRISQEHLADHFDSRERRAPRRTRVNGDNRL

This assay addresses 1-phosphatidylinositol 4,5-bisphosphate phosphodiesterase gamma-1 (Homo sapiens) (UniProt P19174). The experiment in a line: PLC-gamma1 enzyme inhibitors, primary screen, biochemical, fluorescence, purified enzyme (AID 720700). The conditions noted are these: purified PLC-gamma1, fluorogenic substrate, at 12.2 µM, stronger effect = higher value.
The term inhibition denotes the relative decrease from the control value, in per cent. Turning to `CCOC(=O)[C@]12CCCC3=C1N(CCC3)C(=O)[C@@H](CC(=O)N1CCSCC1)C2`, the inhibition is 4.63% (inactive).
In the case of `C[C@H]1CN(c2ccc(Br)cc2)C(=O)[C@@H]1CC(=O)Nc1ccc(Br)cc1` it was -2.46% (inactive); in that of `CCOC(=O)[C@]12CCCC=C1N(CCCOC)C(=O)[C@@H]2CC(=O)N1CCOCC1`, 10.2% (active); in that of `COc1ccc(C2(c3ccc(OC)cc3)NC(=O)N(CC(=O)Nc3cc(C)on3)C2=O)cc1`, 0.49% (inactive).
`O=c1c2ccccc2c(-c2ccccc2)nn1-c1ccccn1`: the inhibition was 2.78% (inactive).
In the case of `Cc1cc(NC(=O)CN2C(=O)NC(CCc3ccccc3)C2=O)no1` (stereo not given) it was -2.53% (inactive); in that of `COc1ccccc1C(=O)Nc1cccc(C(=O)N2CCOCC2)c1`, 12.6% (active).
Regarding `CN[C@H]1C[C@H]2c3cc(N4CCOCC4)ccc3CCN2C[C@H]1[C@H](C)O`, the inhibition is -7.18% (inactive).
Next, `CCOC(=O)CNC(=O)/C=C/c1c(Cl)cccc1Cl`: 0.18% (inactive).
Next, `COC(=O)[C@H](C(C)C)N(CCCc1cn(Cc2ccccc2)nn1)S(=O)(=O)c1ccc(F)cc1Br`: 0.35% (inactive); `COC(=O)c1ccccc1-n1cc(COC(=O)NCCc2ccccc2)nn1`: -14.2% (inactive).
In the case of `C=CC[C@@H](CC(=O)NCCO)C(=O)N[C@H](C)COC(=O)[C@@H](CC=C)CC(=O)OC(C)(C)C` it was 9.97% (active); in that of `CCOc1ccc(CCNC(=O)COC(=O)c2c(OC)cccc2OC)cc1OCC`, 6.67% (inactive).
In the case of `C=CCSC(CC)(CC)C(N)=O`, the inhibition is 11.9% (active).
Regarding `COC(=O)[C@]1(C#N)CC(=O)N(CC2CCCCC2)[C@@H]1c1ccccc1`, the inhibition was 8.67% (inactive).
In the case of `CCCC(C)c1nnc(NC(=O)C2CC(=O)N(c3ccc(OCC)cc3)C2)s1` (stereo not given) it was 4.32% (inactive); in that of `O=C(Nc1nc2ccc(Cl)cc2s1)c1cc(-c2ccc(Cl)cc2)nc2ccccc12`, 6.56% (inactive); in that of `O=C1CCC(C(=O)OCC(=O)Nc2ccc(OC(F)F)cc2)=NN1`, 3.57% (inactive).
For `CCOC(=O)N1CCC(C(N)=O)CC1`, the inhibition is -1.53% (inactive).
With `CC(C)n1c(CN2CCN(Cc3ccccc3)CC2)nc2ccccc21`, the inhibition was 9.89% (active).
In the case of `CN(C)/C=C(/C(=O)c1ccccc1Cl)S(C)(=O)=O` it was -0.96% (inactive).
In the case of `CCOc1ccc(-n2c(SCC(=O)Nc3cc(C)c(NC(=O)c4ccccc4)cc3OC)nnc2-c2cccs2)cc1`, the inhibition was -10.9% (inactive).
In the case of `Cc1ccc(C(=O)N2CCN(C(=O)N3CCOCC3)CC2)cc1` it was 10.4% (active).
For `COP(=O)(O)CNC(=O)OCc1ccccc1`, the inhibition is 2.2% (inactive).
As for `C=CCn1c(SCC(N)=O)nnc1-c1ccccc1OC`, the inhibition is 1.51% (inactive).
